From PubChem BioAssay
This is a sample that favours compounds with a hit; in the whole collection about 3.1% have one here.
Vif-APOBEC3F blk = blocks the Vif interaction with APOBEC3F. HeLa A3F-eYFP + Vif (tagged APOBEC3F with the HIV-1 protein that degrades it), YFP fluorescence increase. Potency, µM (titrated, usually from 46.1 µM), for inactives: at the highest dose activity, negative = active. 390,000 tested, 0.2% active; further: potency means the concentration at half of the fitted maximal effect; % of control where 0% means no effect; nearly all actives have a fitted effect of over 65% in size
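HeLa cells stably expressing Vif plus C-terminally eYFP-tagged A3F were seeded, incubated overnight at 37 deg C, dosed with compound, incubated overnight again at 37 deg C. Yellow fluorescence (Ex 488/Em 500-530) reported blocked Vif-mediated A3F-eYFP degradation.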
VDR inh = inhibitors of human vitamin D receptor | P11473 | VDR-SRC2-3 peptide fluorescence polarization, 2 h | Potency, µM, inactives show max response, negative = inhibition, hits mostly inhibitors | 400,000 tested, 0.93% active | AID 504847; further: potency means the concentration at half of the fitted maximal effect; on the % scale 0 is the no-effect control and ±100 the full control effect
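Inhibition of the VDR/SRC2-3 peptide interaction is quantified by fluorescence polarization. Compounds (23 nl, pintool) incubate with the reagents for 2 hours at ambient room temperature.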
Vif-APOBEC3G blk = inhibitors of Vif-APOBEC3G interaction | Q9HC16 | HeLa A3G-eYFP + Vif (tagged APOBEC3G with the HIV-1 protein that degrades it), YFP fluorescence, overnight | Potency, µM (series often up to 46.1 µM), inactives show top-dose activity, negative = active, most hits filed as inhibitors | 410,000 tested, 0.076% active | AID 602310; further: potency means the concentration at half of the fitted maximal effect; on the % scale 0 is the no-effect control and ±100 the full control effect; nearly all actives have a fitted effect of over 60% in size
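HeLa cells stably expressing Vif and C-terminally eYFP-tagged A3G, seeded overnight at 37 deg C, then exposed to compound by pintool overnight at 37 deg C. Rise in yellow fluorescence (Ex 488/Em 500-530, Acumen) marks blocked Vif-driven A3G degradation.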
PLK1 PBD inh = PLK1 (human) polo-box domain binding inhibition; 360,000 tested, 2.8% active; P53350; Plk1 PBD binding of FITC phosphopeptide, fluorescence polarization; Potency, µM, without a hit: max response, negative = inhibition, hits mostly inhibitors; further: potency means the concentration at half of the fitted maximal effect; series mostly up to about 57 µM; on the % scale 0 is the no-effect control and ±100 the full control effect; nearly all actives have a fitted effect of over 65% in size
Target sequence (P53350 whole entry, looked up, the tested form may be a part): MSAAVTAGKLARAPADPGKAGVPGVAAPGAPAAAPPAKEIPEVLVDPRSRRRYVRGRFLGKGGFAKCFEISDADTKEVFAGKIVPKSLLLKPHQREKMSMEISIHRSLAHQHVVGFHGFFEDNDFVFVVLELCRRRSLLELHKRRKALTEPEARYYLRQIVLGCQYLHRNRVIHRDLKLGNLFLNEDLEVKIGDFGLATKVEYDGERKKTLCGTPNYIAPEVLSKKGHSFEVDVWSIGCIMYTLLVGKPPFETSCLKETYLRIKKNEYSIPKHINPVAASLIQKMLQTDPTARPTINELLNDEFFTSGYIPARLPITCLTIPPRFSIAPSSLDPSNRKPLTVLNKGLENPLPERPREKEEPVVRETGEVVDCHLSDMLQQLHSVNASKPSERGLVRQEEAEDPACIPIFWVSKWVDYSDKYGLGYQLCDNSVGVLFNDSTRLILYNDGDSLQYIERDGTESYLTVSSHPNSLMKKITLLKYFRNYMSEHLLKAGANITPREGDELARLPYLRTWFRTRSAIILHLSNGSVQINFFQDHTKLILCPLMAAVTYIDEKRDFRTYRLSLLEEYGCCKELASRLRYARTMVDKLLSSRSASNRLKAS
TSHR antag = blocks TSH signaling through the human TSH receptor. P16473. TSHR-expressing cells, TSH-stimulated cAMP HTRF, 2 h; hits give low values. activity change, negative = inhibition, % at 11.5 µM. 330,000 tested, 0.2% active. AID 504810;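 active means activity change below a set negative limit, meaning inhibition stronger than a set level, cut at about -70% in these data; inconclusive means activity change between two set negative limits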; further: on the % scale 0 is the no-effect control and ±100 the full control effect
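Cell-based HTRF cAMP assay; TSHR cells + compound, TSH EC80 (4nM final), 2 h, 37 deg C. Lysis with anti-cAMP cryptate and cAMP-d2, 30 min RT, read 665/620 nm.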
* = called active by the depositor; ? = inconclusive; nt = not tested or not shown; ! = not active in a repeat. Unless noted, the call rests on the fitted dose curve; in most records, active means well fitted curve in the direction sought with a large enough effect; inconclusive means small, poorly fitted or top-dose-only effect, or another doubt; inactive means no such curve, though single readings can be large; an effect the other way counts as inactive or inconclusive.

SMILES	Vif-APOBEC3F blk	VDR inh	Vif-APOBEC3G blk	PLK1 PBD inh	TSHR antag
Cc1sc(N)c(C(=O)c2ccccc2)c1C	1%	?	-5%	3.8µM*	-7
COC1=CC(=O)C(O)=C/C1=C\C=C\c1ccccc1	nt	2.8µM*	nt	nt	nt
COC(=O)[C@@H](NC(=O)O[C@@H]1C(=O)c2ccc(OC)cc2O[C@H]1c1ccc2c(c1)OCO2)C(C)C	nt	-1%	nt	nt	nt
C=C[C@@]1(C)CC[C@H]2C(=CC[C@@H]3[C@]2(C)CCC[C@@]3(C)C(=O)O)C1	nt	-8%	nt	nt	nt
O=C(O)/C=C/C(=O)Nc1ccc(Cl)c(C(=O)O)c1	0%	10%	3%	6%	-6
CCC(C)C(=O)Nc1cc(OC)c(OC)cc1C(=O)O (stereo not drawn)	-9%	12%	0%	0%	-11
COCCCNc1nc2ccccc2nc1NS(=O)(=O)c1cccc(C)c1	5%	-12%	0%	-7%	-8
CC1(C)CCC[C@@](C)([C@H]2CC[C@]3(C)[C@@H]2[C@H](O)C[C@@H]2[C@@]4(C)CC[C@H](O)C(C)(C)[C@@H]4[C@@H](O)C[C@]23C)O1	nt	7%	nt	nt	nt
Clc1ccc(/C=N/NC2=Nc3cccc4cccc2c34)cc1	13µM*	-2%	?	-4%	-1
Cc1c(C)n(CC(O)CNc2ccccc2)c2ccccc12 (stereo not drawn)	?	-16%	-5%	7%	-6
Cc1ccc(C(=O)NNC(=O)C(C)Sc2nc(N)cc(N)n2)cc1 (stereo not drawn)	5%	-11%	0%	-6%	-2
CC(c1ccccc1)N1C(=O)c2ccc(C(=O)Nc3ccccc3C(=O)O)cc2C1=O (stereo not drawn)	5%	-20%	2%	24µM*	-14
O=C1NC(C(=O)O)=CC(c2ccc([N+](=O)[O-])cc2)N1 (stereo not drawn)	4%	-26%	3%	-4%	4
CCCCC/C=C\C/C=C\C/C=C\C/C=C\CCCCCC(=O)NCCCC(=O)O	nt	-6%	nt	nt	nt
Cc1ccc(C)c(Oc2coc3cc(OC(=O)c4cccs4)ccc3c2=O)c1	3%	-3%	7%	9.5µM*	nt
CCOC(=O)c1c(NC(=O)c2ccccc2Br)sc2c1CCc1ccccc1-2	4%	79µM*	1%	6.7µM*	-9
N#Cc1c(-c2cccs2)nc(SCc2ccc(Cl)cc2)[nH]c1=O	-8%	-5%	-3%	21µM*	?
O=C(CCN1CCCCCC1)c1ccccc1	1%	-7%	1%	?	-3
Cc1cccc2c3c([nH]c12)CCNC3	-5%	?	-1%	24µM*	-4
COCCNc1ncnc2ccc(-c3cccc(OC)c3)cc12	nt	8%	nt	nt	nt
Cc1cc(C)cc(NC(=O)C(=O)NCC(c2cccnc2)N2CCc3ccccc32)c1 (stereo not drawn)	-4%	1%	3%	nt	nt
Nc1[nH]c(=O)[nH]c(=O)c1N=Cc1ccccc1	12%	71µM*	-3%	?	nt
O=C(CCCC(=O)OCC(=O)c1cccs1)Nc1ccc(F)cc1	0%	-2%	1%	?	0
NS(=O)(=O)c1ccc(NC(=S)NCc2cccc(Cl)c2)cc1	-18%	-12%	-2%	-2%	9
N#Cc1c(C#N)c(SSc2c(C#N)c(C#N)c(N)n2-c2ccccc2)n(-c2ccccc2)c1N	2%	?	0%	2.7µM*	nt
SMILES	Vif-APOBEC3F blk	VDR inh	Vif-APOBEC3G blk	PLK1 PBD inh	TSHR antag
Cc1ccc(CNC(=O)CSc2nc(N3CCCCC3)nc(N3CCCCC3)n2)cc1	6%	-2%	2%	27µM*	7
CCCc1c(OCC(O)COc2ccc3c(=O)cc(C(=O)O)oc3c2CCC)ccc(C(C)=O)c1O (stereo not drawn)	nt	45µM*	nt	nt	nt
CC(=O)c1cccc(NC(=S)N2c3ccccc3CC2C)c1 (stereo not drawn)	5%	-17%	8.9µM*	-14%	2
Cc1nn(C)c2c1c(-c1ccccc1)cc(=O)n2CC(=O)NC(C)C	-1%	-1%	-1%	nt	nt
CC(C)Cn1c([N+](=O)[O-])nc2c1c(=O)[nH]c(=O)n2C	5%	-18%	-6%	-1%	-13
COc1ccc(C(C2C(=O)CC(C)(C)CC2=O)C2C(=O)CC(C)(C)CC2=O)cc1	-3%	56µM*	0%	9.5µM*	4
COc1ccc(CCN(C)CCCOc2ccc(S(=O)(=O)c3[nH]c4ccccc4c3C(C)C)cc2)cc1OC	nt	-6%	nt	nt	nt
CCOC(=O)/C=C(C)/C=C/C=C(C)/C=C/c1c(C)cc(OC)c(C)c1C	nt	-7%	nt	nt	nt
COc1ccc(-c2nn3c(-c4cc(C)[nH]n4)nnc3s2)cc1	nt	-19%	1%	nt	nt
COC(=O)c1ccc2c(c1)NC(=O)CS2	7%	-29%	0%	21µM*	9
Nc1cccn2c(-c3ccc(Cl)cc3)cnc12	-20%	-8%	?	27µM*	6
Cc1[nH]n(-c2ccccc2)c(=O)c1N=Nc1ccc2c(c1)OCCO2	0%	-1%	0%	0%	-6
Cc1cc(=O)oc2ccc(OCc3ccccc3)cc12	0%	7%	-11%	-6%	-118*
CC(O)(C#CCN1CCCCCC1)c1ccccc1 (stereo not drawn)	-8%	-12%	-3%	30µM*	-8
O=C(C[n+]1ccc(CCSc2ccc(F)cc2)cc1)c1ccccc1	?	?	-9%	1.9µM*	-1
O=C(C1CCC(CNc2nc(=S)[nH]c3ccccc23)CC1)N1CCN(c2ccc(F)cc2)CC1 (stereo not drawn)	2%	8%	3%	21µM*	-4
CC(C)(C)OC(=O)N(CCc1ccccc1)Cc1cccc(OCc2cccc(NC(=O)c3ccccc3)c2)c1	0%	?	-1%	24µM*	nt
NOCc1ccccc1	nt	2%	nt	nt	nt
CCc1ccccc1Nc1ccc(C(=O)O)cc1N	3%	-9%	-1%	-10%	-6
CC1Cc2cc(-c3csc(NC(=O)Cc4cccs4)n3)ccc2N1S(C)(=O)=O (stereo not drawn)	1%	0%	-4%	0%	-72*
Nc1c(Br)cc(C=O)cc1Br	nt	nt	2%	nt	nt
Cc1nnc(SCC(=O)NC(=O)NC(C)(C)C)n1N	3%	-18%	0%	27µM*	-4
Cc1c(Br)c([N+](=O)[O-])nn1CC(=O)Nc1sc2c(c1C(=O)OC(C)C)CCCC2	0%	-20%	-5%	19µM*	-4
COc1ccccc1NC(=O)CC(=O)c1ccccc1	14%	?	-7%	30µM*	3
Cc1ccccc1NC(=S)c1ccc2ccccc2n1	-8%	8%	0%	2.7µM*	-25
SMILES	Vif-APOBEC3F blk	VDR inh	Vif-APOBEC3G blk	PLK1 PBD inh	TSHR antag
N#CC1=C(N)Oc2n[nH]c(-c3cccs3)c2C1c1cccnc1 (stereo not drawn)	-7%	15%	-1%	-9%	-4
COc1cccc(-n2c(C)cc(/C=C3/C(=N)N4C(=NC3=O)SN=C4S(C)(=O)=O)c2C)c1	-6%	-19%	3%	19µM*	-18
O=C(COC(=O)C1c2ccccc2Oc2ccccc21)NC1CCS(=O)(=O)C1 (stereo not drawn)	0%	?	0%	12µM*	-2
CCC(COC(=O)c1ccccc1)Oc1cc(NCc2ccccc2)c2ncn(C(C)C)c2c1 (stereo not drawn)	-6%	79µM*	-15%	-16%	13
COc1cc(NS(=O)(=O)c2ccc(C)cc2C)cc(OC)c1OC	-5%	21%	-21%	-1%	-87*
C=C1C=C(C(F)F)n2ncc(C(=O)NCc3ccc(Cl)cc3Cl)c2N1	nt	nt	1%	nt	nt
CC1CCN(c2ccc3c(c2)S(=O)(=O)c2cccc(C(=O)NCc4cccc(F)c4)c2C3=O)CC1	?	-3%	20µM*	?	-5
O=C(OCn1ncc(Br)c(Br)c1=O)c1ccc(F)cc1	10%	25µM*	-15%	9.5µM*	-47
